From PubChem BioAssay AID868 (SRMLSC, 2007)
Screen size: about 190,000 compounds; about 3,500 (1.8%) were called active.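 The calls were made as follows: active = inhibition above a set limit, 3 SD over mean compound inhibition (cut at about 8.4% in these data); inactive = the rest.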 Only a selection was taken, and actives are over-represented in it overall.

Test: inhibitors of the yeast RAM network, primary screen, dse1pr::URA3 reporter, 5-FOA selection (AID 868);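 also: 0% = DMSO-only wells with no growth and 100% = 10 µM 1-NA-PP1 full growth; inhibition rescues growth on 5-FOA so higher OD means more RAM inhibition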
Details: S. cerevisiae dse1pr::URA3 reporter, 5-FOA growth OD615, 2 d; at 50 µM; hits give high values; analog-sensitive cbk1-as2 kinase mutant strain

inhibition, active:
O=C(COC(=O)/C(=C/c1cccs1)c1cccs1)NCc1ccccc1Cl 14%, COc1ccc(OC)c(-n2c(=S)[nH]c3cc(C(=O)N4CCCCC4)ccc3c2=O)c1 8.46%, CC(C)(C)N(Cc1ccccc1)C(=O)COC(=O)CCc1c[nH]c2ccccc12 10.3%, COc1ccc(/C=C2\CCCC3C2=NN(C(=O)c2scnc2C)C3c2ccc(OC)cc2)cc1 (centres undefined) 8.89%, COc1ccc(N2CCN(C(=O)/C(C#N)=C/c3ccccc3)CC2)cc1 8.69%, Cc1ccc2[nH]cc(CCCN3C(=O)c4ccccc4C3=O)c2c1 8.46%, CSc1ccccc1-c1nnc(-c2ccc(Cl)cc2)o1 15.5%, COc1ccc([N+](=O)[O-])cc1NC(=O)CC1SC(=Nc2cccc(C)c2C)N(/N=C(\C)c2ccc(C)cc2)C1=O (centres undefined) 9.07%, Clc1ccc(CSc2nnc(/C=C/c3ccccc3)o2)c(Cl)c1 9.57%, Cc1ccc(C(=O)/C=C/Nc2ccc(S(=O)(=O)Nc3onc(C)c3C)cc2)cc1 11%, c1ccc(-c2csc(N3CCc4ccccc4C3)n2)cc1 12%, CCN(CC)S(=O)(=O)c1ccc(N(C)Cc2ccc(C(F)(F)F)cc2)nc1 11.1%, CCCCc1nc(NCc2ccccc2)c(C#N)c2c1CCCC2 8.74%

inhibition, inactive:
CCOC(=O)CNc1nc(Cl)nc(Nc2ccccc2)n1 5.04%, CCCCC(=O)Nc1cc(C)c2c(=O)oc3ccccc3c2n1 7.85%, Cc1cccc(CN2CCN(Cc3cnn(-c4ccccc4F)c3)CC2CCO)n1 (centres undefined) -0.13%, CN(CCc1cnn(C)c1)Cc1cn(C)nc1-c1ccccc1F 0.12%, CCOC(=O)N1CCN(C(=O)c2cc3c(ccc4ccccc43)oc2=O)CC1 4.45%, CCc1ccc(C(=O)OCC(=O)Nc2cccc(S(=O)(=O)NC3=NCCCCC3)c2)cc1 0.26%, O=C(CC(=O)N/N=C\c1ccc(F)cc1)NCCc1ccccc1 0.75%, O=C(NC(=S)Nc1ccc(S(=O)(=O)N2CCOCC2)cc1)c1ccccc1[N+](=O)[O-] 3.57%, Cc1cc(C)c(C#N)c(SCC(=O)NN2CC(=O)N(c3ccccc3F)CC2=O)n1 1.88%, CCOC(=O)c1c(NC(=O)c2ccc(Br)o2)sc2c1CCCC2 3.28%, FC(F)(F)c1cnc(Oc2ccccc2-c2nnc(-c3ccc(Cl)cc3)o2)c(Cl)c1 4.37%, COc1cc(C(=O)Nc2cc(C(F)(F)F)ccc2N2CCOCC2)ccc1O 0.55%, O=C(NCc1ccco1)c1nc(-c2ccccc2)n(-c2ccccc2)n1 0.66%, O=C(CSc1nncs1)NC1CCCc2ccccc21 (centres undefined) 0.4%, O=C(NC(=S)Nc1ccc(S(=O)(=O)Nc2ncccn2)cc1)c1cccc(Br)c1 6.97%, COc1cc(/C=N/NC(=S)Nc2cccnc2)cc(OC)c1O 0.73%, N#C/C(=C\c1ccccc1C(F)(F)F)C(=O)Nc1ccccc1F 1.21%, CCC(=O)Nc1sc(C(=O)Nc2ccccc2)c(C)c1C(=O)OC -0.53%, CCOC(=O)c1sc(/N=C/C2=C(O)CC(C)(C)CC2=O)c(C(=O)OCC)c1C 4.52%, COC(=O)C1=C(C)N(C)C(=S)NC1c1cc(OC)ccc1OC (centres undefined) 0.25%, O=C(O)CSc1nnc(-c2ccc3c(c2)OCO3)n1-c1ccccc1 3.54%, COc1cccc(NC(=O)CN(C)C(C)C(=O)Nc2ccc(C#N)cc2)c1 (centres undefined) 1.87%, COc1cc(C=O)c(Br)cc1OCC(=O)NCc1ccccc1 3.38%, COc1ccc(C2CC(c3cccs3)=NN2c2ccc(F)cc2)cc1OC (centres undefined) 2.78%, O=C(N/N=C/c1ccc(OCc2ccccc2)cc1)c1ccc(O)cc1 1.57%, Cc1cccc(C2=N/C(=C/c3cccs3)C(=O)O2)c1 4.44%, CCOC(=O)CN(C)Cc1c[nH]c2ccccc12 4.1%, CCOC(=O)C1(Cc2cccc(OC)c2)CCCN(S(=O)(=O)c2cccnc2)C1 (centres undefined) 0.14%, COCCNC(=O)/C(C#N)=C/c1nc(N(C)C)n(-c2ccc(F)cc2)c1Cl 0.24%, Cn1c(N)c(C(=O)COC(=O)c2ccccc2NCc2ccco2)c(=O)n(C)c1=O 1.05%, CC(=O)c1cc(-c2ccccc2)n(CC(=O)NC2CCCCC2)c1C 1.07%, CC(=O)NC1C(Oc2ccc(C=O)cc2)OC(COC(C)=O)C(OC(C)=O)C1OC(C)=O (centres undefined) 1.12%, CC1=C/C(=N\S(=O)(=O)c2ccccc2)C(C(C)C)=CC1=O 3.57%, CC(C)c1cc(NCc2ccccn2)n2c(nc3ccccc32)c1C#N -0.26%, N#Cc1c(C(F)(F)F)cc(-c2ccccc2)nc1SCC(=O)N1CCOCC1 0.78%, COc1ccc(/C=C2\SC(=S)N(CC(=O)NNC(=O)c3ccncc3)C2=O)cc1 4.19%, COCCCNC(=O)/C=C/c1ccc(OCc2c(F)cccc2Cl)cc1 0.89%, Cc1ccc(-n2c(O)c(C=Nc3ccc(S(=O)(=O)Nc4ncccn4)cc3)c3ccccc3c2=O)cc1C 7.54%, CCOc1cc(C2C(C(=O)OC(C)C)=C(C)NC3=C2C(=O)CCC3)cc([N+](=O)[O-])c1O (centres undefined) 3.44%, O=C1/C(=C/c2cccs2)CCC1C1CCCC1 (centres undefined) 2.26%, CCn1c(SCC(=O)Nc2ccc(S(=O)(=O)Nc3onc(C)c3C)cc2)nnc1-c1ccccc1 4.88%, O=C(Nc1ccc(N2CCN(C(=O)c3cccs3)CC2)cc1)c1cccnc1Cl 0.88%, O=C(NN=C1CCC(=NNC(=O)c2cccnc2)CC1)c1cccnc1 1.46%, O=C(Nc1cc(S(=O)(=O)N2CCOCC2)ccc1Cl)c1cc(=O)c2ccccc2o1 1.91%, N/C(=N/O)c1cccn1Cc1ccccc1[N+](=O)[O-] 0.13%, Cc1ccc2[nH]c(C)c(CCNC(=O)NC3CCCCC3)c2c1 1.04%
